From PubChem BioAssay (NCI)
This is part of a sample that, as a whole, favours compounds with a hit. Of some 79,000 tested, about 15% had one in any assay. The source made the active and inactive calls. Cut-off read from the data, not from the text of the source: active = growth inhibition above about 70%; inactive = the rest.

Experiments:
[1] = NCI Yeast Anticancer Drug Screen. Data for the rad52 strain (AID 147);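 note: 0% = growth of vehicle-treated control cultures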; details: S. cerevisiae rad52 mutant growth inhibition, active compounds read high
In short: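 Inhibition of yeast growth, referenced to vehicle controls, was the measured output for a strain with defective DNA damage repair.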

[2] = NCI Yeast Anticancer Drug Screen. Data for the wt1 strain (AID 149);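 note: 0% = growth of vehicle-treated wt1 cultures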; details: S. cerevisiae wt1 strain (SPY 50644) growth inhibition, active compounds read high
In short: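 Yeast wt1 strain exposed to compounds; growth inhibition measured relative to vehicle-treated controls.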

[3] = NCI Yeast Anticancer Drug Screen. Data for the rad50EPP+ strain (AID 151);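 note: 0% = growth of vehicle-treated control cultures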; details: S. cerevisiae rad50 mutant strain, active compounds read high
In short: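 Genetically defined yeast (rad50EPP+, DNA damage repair alteration) is grown with compound, and inhibition of growth is expressed relative to vehicle-treated controls.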

[4] = NCI Yeast Anticancer Drug Screen. Data for the mgt1 strain (AID 153); details: S. cerevisiae mgt1 mutant growth inhibition, active compounds read high
In short: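 In the mgt1 strain, test compounds were added and growth inhibition was determined relative to vehicle-treated controls.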

[5] = NCI Yeast Anticancer Drug Screen. Data for the rad50 strain (AID 155);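 note: 0% = growth of vehicle-only cultures of the same strain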; details: S. cerevisiae rad50 strain growth inhibition, active compounds read high
In short: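 Yeast carrying a defined DNA repair defect were exposed to test compounds, and growth was compared with vehicle-treated controls to give percent inhibition.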

[6] = NCI Yeast Anticancer Drug Screen. Data for the mec2-1 strain (AID 157); details: S. cerevisiae mec2-1 strain, active compounds read high
In short: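 Each compound was tested on mec2-1 yeast, a strain altered in DNA damage repair or cell cycle control. Growth inhibition is reported relative to vehicle.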

[7] = NCI Yeast Anticancer Drug Screen. Data for the rad14 strain (AID 159);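 note: 0% = growth of vehicle-treated control cultures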; details: S. cerevisiae rad14 strain growth inhibition, active compounds read high
In short: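 Yeast cells carrying a defined DNA-repair defect were exposed to compounds, and growth inhibition was calculated relative to vehicle-treated control cultures.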

[8] = NCI Yeast Anticancer Drug Screen. Data for the sgs1 mgt1 strain (AID 161);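 note: 0% = growth of cultures given vehicle only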; details: S. cerevisiae sgs1 mgt1 strain, active compounds read high
In short: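 Test agents were incubated with a DNA-repair-mutant yeast strain. Growth was then read and compared against vehicle-treated controls.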

[9] = NCI Yeast Anticancer Drug Screen. Data for the CLN2oe strain (AID 163);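 note: 0% = growth of vehicle-only control cultures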; details: S. cerevisiae CLN2oe strain, active compounds read high
In short: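 First, the altered yeast strain was treated with each compound; second, its growth was measured; finally, inhibition was derived by comparison with vehicle controls.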

[10] = NCI Yeast Anticancer Drug Screen. Data for the cln2 rad14 strain (AID 165);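 note: 0% = growth equal to vehicle treated cultures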; details: S. cerevisiae cln2 rad14 strain, active compounds read high
In short: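 Test compounds were added to cln2 rad14 yeast cultures; inhibition of growth was then determined by comparison with vehicle treatment.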

[11] = NCI Yeast Anticancer Drug Screen. Data for the bub3 strain (AID 167); details: S. cerevisiae bub3 mutant strain, active compounds read high
In short: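 Compounds were applied to a genetically altered yeast strain carrying a cell-cycle control defect. Growth inhibition was scored against vehicle-treated controls.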

[12] = NCI Yeast Anticancer Drug Screen. Data for the mlh1 strain (AID 171);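 note: 0% = growth of vehicle-treated control cultures of the same strain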; details: S. cerevisiae mlh1 strain growth inhibition, active compounds read high
In short: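 Inhibition values reflect reduced yeast growth in the presence of compound, referenced to vehicle controls, using a strain chosen for its alteration in DNA repair or cell cycle control.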

[13] = NCI Yeast Anticancer Drug Screen. Data for the sgs1 strain (AID 173);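 note: 0% = growth of vehicle-only control cultures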; details: S. cerevisiae sgs1 mutant, active compounds read high
In short: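 Vehicle-treated cultures served as reference for growth inhibition of a yeast strain altered in DNA damage repair or cell cycle control after compound exposure.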

[14] = NCI Yeast Anticancer Drug Screen. Data for the mlh1 rad18 strain (AID 175); details: S. cerevisiae mlh1 rad18 strain growth inhibition, active compounds read high
In short: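 Inhibition values reflect reduced growth of mutant yeast versus vehicle-treated controls following compound exposure; the mutations affect DNA damage repair.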

[15] = NCI Yeast Anticancer Drug Screen. Data for the rad18 strain (AID 177); details: S. cerevisiae rad18 mutant growth inhibition, active compounds read high
In short: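 Steps: expose repair-mutant yeast to compound; measure growth; express as inhibition relative to vehicle control.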

[16] = at 5.0 µM (retest, dose inferred, filed as 0.5)
[17] = at 50.0 µM (retest, dose inferred, filed as 5.0)

Measured: growth inhibition

O=[N+]([O-])c1cccc2nc3ccccc3c(NCCCN3CCCCC3)c12
active: [1]; at 1.2 µM 89% | [1]; at 3.7 µM 95% | [1]; at 11.0 µM 96% | [1]; at 33.0 µM 97% | [1]; at 100.0 µM 98% | [2]; at 11.0 µM 80% | [2]; at 33.0 µM 96% | [2]; at 100.0 µM 97% | [3]; at 1.2 µM 83% | [3]; at 3.7 µM 96% | [3]; at 11.0 µM 98% | [3]; at 33.0 µM 98% | [3]; at 100.0 µM 99% | [4]; at 11.0 µM 94% | [4]; at 33.0 µM 98% | [4]; at 100.0 µM 99% | [5]; at 1.2 µM 71% | [5]; at 3.7 µM 89% | [5]; [16] 89% | [5]; at 11.0 µM 94% | [5]; at 33.0 µM 96% | [5]; [17] 98% | [5]; at 50.0 µM 96.7% | [5]; at 100.0 µM 97% | [6]; at 1.2 µM 73% | [6]; at 3.7 µM 94% | [6]; [16] 97% | [6]; at 11.0 µM 97% | [6]; at 33.0 µM 97% | [6]; [17] 99% | [6]; at 50.0 µM 98.2% | [6]; at 100.0 µM 98% | [7]; at 1.2 µM 98% | [7]; at 3.7 µM 98% | [7]; at 11.0 µM 98% | [7]; at 33.0 µM 99% | [7]; at 100.0 µM 98% | [8]; [16] 92% | [8]; [17] 98% | [8]; at 50.0 µM 97% | [9]; at 11.0 µM 89% | [9]; at 33.0 µM 95% | [9]; at 100.0 µM 98% | [10]; [16] 99% | [10]; [17] 99% | [10]; at 50.0 µM 97.5% | [11]; at 11.0 µM 90% | [11]; at 33.0 µM 97% | [11]; [17] 98% | [11]; at 50.0 µM 96.8% | [11]; at 100.0 µM 98% | [12]; at 11.0 µM 92% | [12]; at 33.0 µM 97% | [12]; at 100.0 µM 99% | [13]; at 1.2 µM 87% | [13]; at 3.7 µM 93% | [13]; at 11.0 µM 95% | [13]; at 33.0 µM 98% | [13]; at 100.0 µM 98% | [14]; [16] 97% | [14]; [17] 99% | [14]; at 50.0 µM 98% | [15]; at 1.2 µM 96% | [15]; at 3.7 µM 95% | [15]; at 11.0 µM 97% | [15]; at 33.0 µM 98% | [15]; at 100.0 µM 99%
inactive: [2]; at 1.2 µM 3% | [2]; at 3.7 µM 13% | [4]; at 1.2 µM 12% | [4]; at 3.7 µM 45% | [9]; at 1.2 µM -3% | [9]; at 3.7 µM 45% | [11]; at 1.2 µM -14% | [11]; at 3.7 µM 21% | [11]; [16] 22% | [12]; at 1.2 µM 10% | [12]; at 3.7 µM 50%

O=C(O)C(=Cc1ccc(-c2ccccc2)cc1)C(=O)O
active: [1]; at 100.0 µM 87% | [2]; at 100.0 µM 88% | [4]; at 100.0 µM 90% | [5]; at 100.0 µM 88% | [6]; at 100.0 µM 92% | [7]; at 100.0 µM 90% | [9]; at 100.0 µM 88% | [11]; at 33.0 µM 72% | [11]; at 50.0 µM 71.8% | [11]; at 100.0 µM 93% | [12]; at 100.0 µM 94% | [13]; at 33.0 µM 72% | [13]; at 100.0 µM 92% | [14]; at 50.0 µM 70.9% | [15]; at 33.0 µM 70% | [15]; at 100.0 µM 91%
inactive: [1]; at 1.2 µM 6% | [1]; at 3.7 µM 10% | [1]; at 11.0 µM 24% | [1]; at 33.0 µM 50% | [2]; at 1.2 µM 2% | [2]; at 3.7 µM 4% | [2]; at 11.0 µM 16% | [2]; at 33.0 µM 55% | [3]; at 1.2 µM -1% | [3]; at 3.7 µM -1% | [3]; at 11.0 µM -1% | [3]; at 33.0 µM 6% | [3]; at 100.0 µM 25% | [4]; at 1.2 µM 2% | [4]; at 3.7 µM 4% | [4]; at 11.0 µM 22% | [4]; at 33.0 µM 58% | [5]; at 1.2 µM 0% | [5]; at 3.7 µM -5% | [5]; [16] 2% | [5]; at 11.0 µM 11% | [5]; at 33.0 µM 54% | [5]; [17] 23% | [5]; at 50.0 µM 60.1% | [6]; at 1.2 µM 4% | [6]; at 3.7 µM 7% | [6]; [16] -7% | [6]; at 11.0 µM 30% | [6]; at 33.0 µM 60% | [6]; [17] 63% | [6]; at 50.0 µM 46.5% | [7]; at 1.2 µM 5% | [7]; at 3.7 µM 8% | [7]; at 11.0 µM 17% | [7]; at 33.0 µM 46% | [8]; [16] 4% | [8]; [17] 24% | [8]; at 50.0 µM 31.5% | [9]; at 1.2 µM 5% | [9]; at 3.7 µM 7% | [9]; at 11.0 µM 22% | [9]; at 33.0 µM 56% | [10]; [16] 46% | [10]; [17] 27% | [10]; at 50.0 µM 23.7% | [11]; at 1.2 µM 1% | [11]; at 3.7 µM 1% | [11]; [16] -10% | [11]; at 11.0 µM 24% | [11]; [17] 43% | [12]; at 1.2 µM 3% | [12]; at 3.7 µM 5% | [12]; at 11.0 µM 23% | [12]; at 33.0 µM 69% | [13]; at 1.2 µM 3% | [13]; at 3.7 µM 7% | [13]; at 11.0 µM 26% | [14]; [16] -2% | [14]; [17] 19% | [15]; at 1.2 µM 3% | [15]; at 3.7 µM 7% | [15]; at 11.0 µM 20%
